# Measured values reported in PubChem BioAssay (EPA / NIEHS).
# Several values for one entry are separate records, joined by “and”; a condition that tells them apart may be missing. Equal entries are not always repeated. Inconclusive results are not listed. Activity calls are given as the source filed them. Rule for the calls, unless noted: active = hit-call score of the fitted dose curve at least 0.9, where 1 is the maximum; inconclusive = response in the unintended direction; inactive = score below 0.9.
# Tests used:
# [1] = read-out: Cytochrome P450 2C19 (Homo sapiens) (UniProt P33261); experiment: CLD_CYP2C19_6hr: CellzDirect (CLD) Gene Expression Assay for xenobiotic metabolism (CYP2C19) at 6 hours (AID 2283678)
# How it was run: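 CYP2C19 transcript induction was quantified by quantitative nuclease protection assay with chemiluminescent read-out, 6 h after dosing. Cells were primary human hepatocytes from two donor preparations, given fresh dosing solutions daily in 0.2% DMSO vehicle. Activity was relative to DMSO.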
# [2] = CCTE_Padilla_ZF_144hpf_TERATOSCORE: (Legacy) CCTE's 144 Hour Post-fertilization zebrafish Assay Teratoscore, Padilla Lab (AID 2283679; active = hit-call score of the fitted dose curve at least 0.9, where 1 is the maximum; inactive = score below 0.9;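 for AC50: zebrafish embryos with chorions exposed by immersion from 6-8 hpf to 5 dpf with daily renewal; teratogenicity score from eye scoring of death hatching and malformations at 144 hpf; higher score means more developmental defects relative to DMSO baseline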)
# How it was run: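 Larvae scored by eye at 144 hpf for death, hatching and malformations after a day in clean Hanks'. Before that, daily-renewed exposure at 80 uM (0.4% DMSO, 26C) from roughly 6-8 hpf through 5 dpf, 4 embryos per chemical.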
# [3] = read-out: xenobiotic metabolism (CYP1A2), CYP1A2 (gene 1544); experiment: CLD_CYP1A2_24hr: CellzDirect (CLD) Gene Expression Assay for xenobiotic metabolism (CYP1A2) at 24 hours (AID 2283683)
# How it was run: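 CYP1A2 mRNA induction measured by quantitative nuclease protection (chemiluminescent) in human primary hepatocytes 24 h after multi-concentration chemical dosing with daily fresh solutions. DMSO (0.2%) baseline; positive-direction fitting; morphology-based cytotoxicity noted.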
# [4] = read-out: ABC Transporter (ABCB1), ABCB1 (gene 5243); experiment: CLD_ABCB1_24hr: CellzDirect (CLD) Gene Expression Assay for ABC Transporter (ABCB1) at 24 hours (AID 2283684);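 for AC50: potency for increase in ABCB1 mRNA relative to DMSO vehicle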
# How it was run: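 ABCB1 mRNA induction versus 0.2% DMSO vehicle was read by qNPA chemiluminescence at 24 h. Cultured human hepatocytes from two donor preparations received daily fresh dosing, and phase-contrast cytotoxicity calls were annotated alongside the data.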
# [5] = read-out: Broad substrate specificity ATP-binding cassette transporter ABCG2 (Homo sapiens) (UniProt Q9UNQ0); experiment: CLD_ABCG2_24hr: CellzDirect (CLD) Gene Expression Assay for ABC Transporter (ABCG2) at 24 hours (AID 2283685);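 for AC50: AC50 is for induction meaning signal gain over DMSO vehicle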
# How it was run: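 ABCG2 mRNA induction, read as gain of chemiluminescent signal over 0.2% DMSO, was measured by quantitative nuclease protection at 24 h. Cultured human liver hepatocytes were given fresh dosing solutions of test chemicals at several concentrations each day.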
# [6] = read-out: Cytochrome P450 2B6 (Homo sapiens) (UniProt P20813); experiment: CLD_CYP2B6_24hr: CellzDirect (CLD) Gene Expression Assay for xenobiotic metabolism (CYP2B6) at 24 hours (AID 2283686)
# How it was run: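 qNPA chemiluminescent measurement of mRNA at 24 hours in human primary hepatocyte cultures from two donor preparations, with daily fresh dosing and 0.2% DMSO vehicle as baseline. Morphology-based cytotoxicity flagged yes/no.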
# [7] = read-out: Cytochrome P450 2C9 (Homo sapiens) (UniProt P11712); experiment: CLD_CYP2C9_24hr: CellzDirect (CLD) Gene Expression Assay for xenobiotic metabolism (CYP2C9) at 24 hours (AID 2283688)
# How it was run: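 Induction of CYP2C9 mRNA was quantified by quantitative nuclease protection assay (chemiluminescence), gain of signal versus 0.2% DMSO vehicle, 24 h after dosing. Human primary hepatocytes (two donors) received fresh chemical daily at multiple concentrations; morphology-based cytotoxicity flagged yes/no.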
# [8] = read-out: organic anion transporter (SLCO1B1), SLCO1B1 (gene 10599); experiment: CLD_SLCO1B1_24hr: CellzDirect (CLD) Gene Expression Assay for organic anion transporter (SLCO1B1) at 24 hours (AID 2283690)
# How it was run: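 SLCO1B1 mRNA induction read at 24 h by quantitative nuclease protection assay (chemiluminescence), analyzed against DMSO baseline. Human hepatocyte cultures from separate donors received fresh dosing solutions daily; vehicle 0.2% DMSO; cytotoxicity flagged by phase-contrast morphology.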
# [9] = read-out: Glyceraldehyde-3-phosphate dehydrogenase (Homo sapiens) (UniProt P04406); experiment: CLD_GAPDH_24hr: CellzDirect (CLD) Gene Expression Assay for Baseline Control (Glyceraldehyde 3-phosphate dehydrogenase) at 24 hours (AID 2283692)
# How it was run: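 GAPDH baseline-control readout: qNPA chemiluminescent mRNA signal in human primary hepatocytes harvested 24 h after daily dosing, normalised to 0.2% DMSO with positive fitting direction; cytotoxicity annotated by phase-contrast morphology.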
# [10] = read-out: ABC Transporter (ABCB1), ABCB1 (gene 5243); experiment: CLD_ABCB1_48hr: CellzDirect (CLD) Gene Expression Assay for ABC Transporter (ABCB1) at 48 hours (AID 2283695);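 for AC50: potency for induction meaning increase of mRNA over DMSO vehicle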
# How it was run: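 ABCB1 mRNA was measured by quantitative nuclease protection assay (chemiluminescence) 48 h after dosing. Human hepatocyte cultures from two separate donors received fresh dosing solutions daily for two days, with 0.2% DMSO as vehicle. Positive-direction fit against DMSO.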
# Cytochrome P450 2C19 (Homo sapiens), sequence (P33261 whole entry, looked up): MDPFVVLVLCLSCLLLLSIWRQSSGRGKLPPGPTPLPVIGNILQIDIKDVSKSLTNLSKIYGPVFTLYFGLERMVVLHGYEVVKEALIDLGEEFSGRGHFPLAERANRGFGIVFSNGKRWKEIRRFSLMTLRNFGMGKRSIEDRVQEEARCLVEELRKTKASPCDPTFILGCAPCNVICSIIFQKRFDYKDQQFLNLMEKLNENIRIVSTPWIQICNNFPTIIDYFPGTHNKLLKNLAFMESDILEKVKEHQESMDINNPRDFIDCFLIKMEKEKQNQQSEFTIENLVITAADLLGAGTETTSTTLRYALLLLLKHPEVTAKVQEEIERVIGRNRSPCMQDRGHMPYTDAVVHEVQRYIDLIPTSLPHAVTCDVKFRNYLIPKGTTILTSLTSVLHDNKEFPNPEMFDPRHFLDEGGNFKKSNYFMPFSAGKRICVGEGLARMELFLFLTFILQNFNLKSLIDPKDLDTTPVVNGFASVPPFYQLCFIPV
# Glyceraldehyde-3-phosphate dehydrogenase (Homo sapiens), sequence (P04406 whole entry, looked up): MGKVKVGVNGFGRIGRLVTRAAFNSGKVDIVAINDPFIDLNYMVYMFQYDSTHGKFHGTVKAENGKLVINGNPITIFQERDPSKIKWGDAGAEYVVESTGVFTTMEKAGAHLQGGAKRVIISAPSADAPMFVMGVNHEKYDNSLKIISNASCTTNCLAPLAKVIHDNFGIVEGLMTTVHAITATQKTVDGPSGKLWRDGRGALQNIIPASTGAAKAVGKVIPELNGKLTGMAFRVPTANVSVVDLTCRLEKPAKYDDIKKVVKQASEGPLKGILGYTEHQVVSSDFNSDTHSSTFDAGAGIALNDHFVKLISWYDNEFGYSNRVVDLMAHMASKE
# Broad substrate specificity ATP-binding cassette transporter ABCG2 (Homo sapiens), sequence (Q9UNQ0 whole entry, looked up): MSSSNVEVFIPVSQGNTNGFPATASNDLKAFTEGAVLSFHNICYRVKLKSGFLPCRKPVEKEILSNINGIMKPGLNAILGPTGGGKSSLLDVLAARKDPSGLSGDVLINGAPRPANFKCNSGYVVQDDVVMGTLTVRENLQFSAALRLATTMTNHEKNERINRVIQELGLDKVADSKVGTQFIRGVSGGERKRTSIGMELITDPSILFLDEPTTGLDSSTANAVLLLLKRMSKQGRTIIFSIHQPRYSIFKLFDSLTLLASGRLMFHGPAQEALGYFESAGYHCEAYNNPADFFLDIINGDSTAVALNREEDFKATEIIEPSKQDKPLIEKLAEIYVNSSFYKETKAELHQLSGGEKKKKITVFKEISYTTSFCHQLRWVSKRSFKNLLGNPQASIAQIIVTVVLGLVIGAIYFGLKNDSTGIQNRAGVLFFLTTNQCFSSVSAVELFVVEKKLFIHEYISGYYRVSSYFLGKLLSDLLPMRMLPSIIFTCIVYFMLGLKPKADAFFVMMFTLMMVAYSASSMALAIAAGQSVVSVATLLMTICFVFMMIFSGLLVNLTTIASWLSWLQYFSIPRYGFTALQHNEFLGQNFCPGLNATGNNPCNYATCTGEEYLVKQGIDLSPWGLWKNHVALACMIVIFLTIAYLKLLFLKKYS
structure (smiles),measurement,setting,value
CCOCN(C(=O)CCl)c1c(C)cccc1CC,outcome,[1],inactive
same,AC50,[2],15.5 µM (active)
same,AC50,[3],0.333 µM (active)
same,outcome,[4],inactive
same,outcome,[5],inactive
same,AC50,[6],2.05 µM (active)
same,outcome,[7],inactive
same,outcome,[8],inactive
same,outcome,[9],inactive
same,outcome,[10],inactive
OCCOc1ccccc1,outcome,[1],inactive
same,outcome,[2],inactive
same,outcome,[4],inactive
same,outcome,[5],inactive
same,outcome,[6],inactive
same,outcome,[7],inactive
same,outcome,[8],inactive
same,outcome,[9],inactive
CC(C)N(C(=O)COc1nnc(C(F)(F)F)s1)c1ccc(F)cc1,AC50,[2],39.2 µM (active)
same,outcome,[4],inactive
same,outcome,[5],inactive
same,AC50,[6],7.16 µM (active)
same,outcome,[9],inactive
same,outcome,[10],inactive
CNC(=O)Oc1ccccc1OC(C)C,outcome,[1],inactive
same,outcome,[2],inactive
same,outcome,[5],inactive
same,AC50,[6],1.6 µM (active)
same,outcome,[9],inactive
same,outcome,[10],inactive
CC1(c2ccc(Oc3ccccc3)cc2)OC(=O)N(Nc2ccccc2)C1=O (stereo unspecified),outcome,[1],inactive
same,AC50,[2],0.172 µM (active)
same,outcome,[8],inactive
same,outcome,[10],inactive
CCCN(CCC)c1c([N+](=O)[O-])cc(C(F)(F)F)cc1[N+](=O)[O-],AC50,[2],0.601 µM (active)
same,outcome,[4],inactive
same,outcome,[5],inactive
same,AC50,[6],2.06 µM (active)
same,outcome,[7],inactive
same,outcome,[10],inactive
O=C(O)CCCOc1ccc(Cl)cc1Cl,AC50,[2],15.6 µM (active)
same,outcome,[4],inactive
same,outcome,[5],inactive
same,outcome,[6],inactive
same,outcome,[7],inactive
same,outcome,[10],inactive
O=[N+]([O-])c1c(Cl)c(Cl)c(Cl)c(Cl)c1Cl,AC50,[2],31.1 µM (active)
same,outcome,[4],inactive
same,outcome,[5],inactive
same,AC50,[6],4.02 µM (active)
same,outcome,[7],inactive
CC(C)(C)C(O)C(Oc1ccc(Cl)cc1)n1cncn1 (stereo unspecified),AC50,[2],52.6 µM (active) and 46.6 µM (active) and 57.3 µM (active)
same,outcome,[4],inactive
same,outcome,[5],inactive
same,AC50,[6],2.51 µM (active)
same,outcome,[7],inactive
same,outcome,[10],inactive
CCC(C)(NC(=O)c1cc(Cl)c(C)c(Cl)c1)C(=O)CCl (stereo unspecified),AC50,[2],5.78 µM (active)
same,outcome,[4],inactive
same,AC50,[6],3.97 µM (active)
same,outcome,[7],inactive
same,outcome,[9],inactive
same,outcome,[10],inactive
COP(=S)(OC)Oc1ccc(SC)c(C)c1,AC50,[2],16.1 µM (active)
same,AC50,[6],20 µM (active)
CCC(C)Nc1c([N+](=O)[O-])cc(C(C)(C)C)cc1[N+](=O)[O-] (stereo unspecified),outcome,[1],inactive
same,outcome,[4],inactive
same,AC50,[6],3.63 µM (active)
same,outcome,[10],inactive
COc1cc(OC)nc(NC(=O)NS(=O)(=O)c2cc(NC=O)ccc2C(=O)N(C)C)n1,outcome,[2],inactive
same,outcome,[4],inactive
same,outcome,[5],inactive
same,outcome,[6],inactive
same,outcome,[7],inactive
same,outcome,[8],inactive
same,outcome,[9],inactive
same,outcome,[10],inactive
CCOc1nc(NC)nc(NC(=O)NS(=O)(=O)c2ccccc2C(=O)OC)n1,outcome,[2],inactive
same,AC50,[3],7.74 µM (active)
same,outcome,[4],inactive
same,outcome,[5],inactive
same,outcome,[7],inactive
same,outcome,[9],inactive
same,outcome,[10],inactive
COP(=S)(OC)Oc1ccc([N+](=O)[O-])cc1,AC50,[2],16.1 µM (active)
same,AC50,[3],2.07 µM (active)
same,outcome,[4],inactive
same,outcome,[5],inactive
same,AC50,[6],5.28 µM (active)
same,outcome,[7],inactive
same,outcome,[8],inactive
same,outcome,[10],inactive
CC(C)(C)C(O)/C(=C\c1ccc(Cl)cc1Cl)n1cncn1 (stereo unspecified),AC50,[2],8.76 µM (active)
same,AC50,[4],29.4 µM (active)
same,outcome,[5],inactive
same,AC50,[6],0.621 µM (active)
same,outcome,[7],inactive
same,AC50,[10],31.3 µM (active)
ClC1C(Cl)C(Cl)C(Cl)C(Cl)C1Cl (stereo unspecified),AC50,[2],42.6 µM (active)
same,outcome,[4],inactive
same,outcome,[5],inactive
same,AC50,[6],1.39 µM (active)
same,outcome,[7],inactive
same,outcome,[10],inactive
CCOC1Oc2ccc(OS(C)(=O)=O)cc2C1(C)C (stereo unspecified),outcome,[2],inactive
same,outcome,[4],inactive
same,outcome,[5],inactive
same,AC50,[6],3.12 µM (active)
same,outcome,[7],inactive
same,outcome,[10],inactive
O=S1OCC2C(CO1)C1(Cl)C(Cl)=C(Cl)C2(Cl)C1(Cl)Cl (stereo unspecified),AC50,[2],3.4 µM (active)
same,outcome,[4],inactive
same,outcome,[5],inactive
same,AC50,[6],2.56 µM (active)
same,outcome,[7],inactive
same,AC50,[10],29.4 µM (active)
CC[C@H](C)[C@H]1O[C@]2(C=C[C@@H]1C)C[C@@H]1C[C@@H](C/C=C(\C)[C@@H](O[C@H]3C[C@H](OC)[C@@H](O[C@H]4C[C@H](OC)[C@@H](O)[C@H](C)O4)[C@H](C)O3)[C@@H](C)/C=C/C=C3\CO[C@@H]4[C@H](O)C(C)=C[C@@H](C(=O)O1)[C@]34O)O2 (tested in a mixture with another compound),AC50,[2],0.0449 µM (active)
same,AC50,[4],5.84 µM (active)
same,AC50,[5],4.64 µM (active)
same,AC50,[6],3.97 µM (active)
same,outcome,[8],inactive
same,AC50,[10],1.01 µM (active)
N#CN,outcome,[2],inactive
same,outcome,[4],inactive
same,outcome,[5],inactive
same,outcome,[8],inactive
same,outcome,[9],inactive
same,outcome,[10],inactive
Oc1ccc(Cl)cc1Cc1ccccc1,outcome,[1],inactive
same,AC50,[2],5.12 µM (active) and 9.81 µM (active) and 9.21 µM (active)
same,outcome,[6],inactive
same,outcome,[7],inactive
same,outcome,[8],inactive
same,outcome,[9],inactive
O=C(Nc1ccccc1)Nc1cnns1,outcome,[2],inactive
same,outcome,[8],inactive
same,outcome,[9],inactive
CNC(=O)/C=C(\C)OP(=O)(OC)OC,outcome,[2],inactive
same,AC50,[6],0.000497 µM (active)
same,outcome,[7],inactive
same,outcome,[10],inactive
CC(C)OC(=O)Nc1cccc(Cl)c1,AC50,[2],72.3 µM (active)
same,outcome,[4],inactive
same,outcome,[5],inactive
same,AC50,[6],7.72 µM (active)
same,outcome,[7],inactive
same,outcome,[8],inactive
C[C@H]1[C@H](c2ccc(Cl)cc2)SC(=O)N1C(=O)NC1CCCCC1,outcome,[2],inactive
same,AC50,[4],35.2 µM (active)
same,outcome,[5],inactive
same,AC50,[6],2.58 µM (active)
same,outcome,[7],inactive
same,AC50,[10],35.5 µM (active)
CCc1ccc(C(=O)NN(C(=O)c2cc(C)cc(C)c2)C(C)(C)C)cc1,outcome,[2],inactive
same,outcome,[4],inactive
same,AC50,[6],2.19 µM (active)
same,outcome,[8],inactive
same,outcome,[10],inactive
COP(=O)(OC)OC=C(Cl)Cl,AC50,[2],53.8 µM (active)
same,outcome,[4],inactive
same,outcome,[5],inactive
same,outcome,[6],inactive
same,outcome,[8],inactive
same,outcome,[9],inactive
same,outcome,[10],inactive
Oc1cc(Cl)ccc1Oc1ccc(Cl)cc1Cl,AC50,[2],1.48 µM (active) and 4.99 µM (active) and 1.9 µM (active)
same,outcome,[4],inactive
same,outcome,[6],inactive
same,outcome,[8],inactive
same,outcome,[9],inactive
same,outcome,[10],inactive
